High-throughput results: PubChem BioAssay, National Center for Advancing Translational Sciences (NCATS)
JMJD2A Tudor inh = inhibitors of human JMJD2A Tudor domain. AlphaScreen JMJD2A-Tudor / H3K4me3 peptide binding. Potency, µM (series often up to 114 µM), for the others: at the top dose activity change, negative = inhibition, actives largely listed as inhibitors. 390,000 compounds, 4.4% hits; also: potency is read from the fitted curve at half-maximal effect; % is scaled to controls: 0 for no effect and ±100 for the full control effect; nearly all actives have a fitted effect of over 50% in size
BAZ2B inh = BAZ2B (human) inhibition; Potency, µM (highest dose often 114 µM), for the others: at the highest dose activity change, negative = inhibition, hits mostly inhibitors; 360,000 compounds, 4.4% hits; AID 504333; AlphaScreen BAZ2B-H3K14Ac peptide displacement; Q9UIF8; also: potency is read from the fitted curve at half-maximal effect; % is scaled to controls: 0 for no effect and ±100 for the full control effect; nearly all actives have a fitted effect of over 60% in size
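Protein-peptide AlphaScreen: BAZ2B 50 nM, b-H3K14Ac 50 nM, 1x PBS pH 7.4 + 0.01% Tween-20. Preincubation 30 min RT; cpd 30 min RT (top 110 uM); beads 20 min RT, light-protected.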
CtBP-E1A blk = inhibitors of CtBP/E1A interaction; AlphaScreen GST-E1A/His-CtBP binding, 1536-well; active compounds read low; activity change, % (test concentration not listed); 340,000 compounds, 0.49% hits; AID 651724; in the data active = activity change below about -65%; inconclusive = mostly about -30% to -63%; also: % is scaled to controls: 0 for no effect and ±100 for the full control effect
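GST-E1A and His-tagged CtBP (125 nM each as 5X stock) were preincubated with pin-transferred compound for 2 h at 37 °C in the dark, then glutathione donor and nickel acceptor beads were added for 1 h before AlphaScreen reading.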
Six1-Eya2 blk = blocks human Six1 binding to Eya2; AlphaScreen GST-Six1/His-Eya2 binding, biochemical; active compounds read low; activity change, % (no concentration beside the values); 360,000 compounds, 0.56% hits; in the data active = activity change below about -65%; inconclusive = mostly about -30% to -63%; also: % is scaled to controls: 0 for no effect and ±100 for the full control effect
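Six1/Eya2 binding was read as AlphaScreen signal after compounds were pinned into GST-Six1 plus His-tagged Eya2 (5X stock 250/500 nM) in pH 8.0 Tris/NaCl/TCEP buffer, beads added, then incubated 1 h, 37 C, dark.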
HP1b binding inh = HP1-beta chromodomain-methylated histone interaction inhibition; P83916; 390,000 compounds, 0.56% hits; Potency, µM (top dose mostly 114 µM), for inactives: at the highest dose activity change, negative = inhibition, most hits filed as inhibitors; AlphaScreen HP1-beta / biotin-H3K9me3 peptide binding; also: potency is read from the fitted curve at half-maximal effect; nearly all actives have a fitted effect of over 70% in size
Target sequence (P83916 whole entry, looked up): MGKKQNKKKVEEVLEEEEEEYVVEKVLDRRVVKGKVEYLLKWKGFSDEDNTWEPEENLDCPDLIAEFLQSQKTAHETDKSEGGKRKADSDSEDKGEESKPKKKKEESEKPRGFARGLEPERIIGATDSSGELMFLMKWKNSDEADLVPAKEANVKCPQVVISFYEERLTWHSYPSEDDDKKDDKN
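Compound inhibition of the preformed complex between 50 nM HP1-beta and 50 nM biotinylated H3K9me3 peptide was read by AlphaScreen. Buffer was PBS pH 7.4 with 0.01% Tween-20. Incubations ran 30 min at room temperature, with 10 ug/mL donor/acceptor beads.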
G9a inh = inhibitors of human histone lysine methyltransferase G9a | Q96KQ7 | G9a H3K9 monomethylation, AlphaScreen, 2 h | Potency, µM (doses to about 102 µM), without a hit: top-dose activity, negative = inhibition, hits mostly inhibitors | 350,000 compounds, 8.8% hits; also: potency is read from the fitted curve at half-maximal effect; % is scaled to controls: 0 for no effect and ±100 for the full control effect; nearly all actives have a fitted effect of over 75% in size
Target sequence (Q96KQ7 913-1193 limits assumed): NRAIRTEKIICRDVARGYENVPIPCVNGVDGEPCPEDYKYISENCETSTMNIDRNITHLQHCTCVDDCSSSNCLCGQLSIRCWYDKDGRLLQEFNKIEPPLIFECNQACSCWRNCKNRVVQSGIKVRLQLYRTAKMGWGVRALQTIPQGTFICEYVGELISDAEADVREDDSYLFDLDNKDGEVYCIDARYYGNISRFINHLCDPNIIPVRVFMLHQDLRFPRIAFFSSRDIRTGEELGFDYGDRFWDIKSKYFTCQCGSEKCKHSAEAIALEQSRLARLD
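Quantitative HTS format: methyltransferase activity on a biotin-tagged H3K9 peptide is measured by AlphaScreen, using a rabbit anti-monomethyl-H3K9 antibody with streptavidin donor and anti-IgG acceptor beads. Final levels are 20 nM enzyme, 500 nM peptide, 20 uM SAM; 2 h RT.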
Numbers without * were called inactive; u = inconclusive; x = not tested or not shown; ! = not confirmed by another sample; [ ] = dose if it differs, or a comment. This is a sample that favours compounds with a hit; in the whole collection about 10% have one here. Unless noted, calls follow the shape of the dose curve; as a rule, active = well fitted inhibition curve with a large enough effect; inconclusive = small, poorly fitted or top-dose-only effect; inactive = no such curve, though single readings can be large or run the other way.

SMILES | JMJD2A Tudor inh | BAZ2B inh | CtBP-E1A blk | Six1-Eya2 blk | HP1b binding inh | G9a inh
COc1cccc(OCC(=O)Nc2c3c(nn2-c2ccc(F)cc2)CS(=O)(=O)C3)c1 | -7% | -18% | -1 | 4 | 17% | -7%
Cc1ccc(C(c2c(O)nc3n(c2=O)CCS3)c2c(O)nc3n(c2=O)CCS3)cc1 | -18% | 3% | -9 | 7 | 6% | 10µM*
O=C(CSc1nc2c(c(=O)n1-c1ccccc1)SCC2)N1CCN(c2ccccc2)CC1 | u | -7% | -1 | -4 | 3% | 45µM*
COC(=O)C1=C(C)NC2=C(C(=O)c3ccccc32)C1c1cccc(OC)c1 (stereo not given) | -23% | -37% | x | -13 | -2% | 50µM*
COc1cc2c(=O)[nH]c3cc([N+](=O)[O-])ccc3c2cc1[N+](=O)[O-] | x | x | -20 | -22 | x | x
Cc1ccc(S(=O)(=O)Nc2ccc(N(C)C)cc2)cc1 | 56µM* | 35µM* | -18 | -19 | u | -148%[59 µM]
COc1ccc(C(=O)Nc2ccc(S(=O)(=O)Nc3nccnc3OC)cc2)cc1 | -16% | -26% | 17 | -11 | 53% | -38%[59 µM]
CCOC(=O)N1CCN(C(=O)COC(=O)c2cc(Cl)c(O)c(Cl)c2)CC1 | 1% | -13% | 2 | -3 | 34% | -29%
Brc1ccc2nc(-c3c[nH]c4ccccc34)cn2c1 | u | 45µM* | -24 | -17 | u | 50µM*
Clc1ccc(OCCCCN2CCc3ccccc3C2)cc1 | 18% | 6% | 19 | 26 | 100% | x
Cc1nn(-c2ccccc2)c(C)c1/C=C/C(=O)OCC(=O)Nc1ccc(S(N)(=O)=O)cc1 | -18% | 8% | -88* | -20 | 4% | 15%[59 µM]
CN(Cc1ccc(F)cc1)Cc1nc(-c2cnccn2)no1 | -13% | 9% | 8 | -1 | 24% | x
CCOC(=O)C1CCCN(c2c(C(=O)c3ccc(OCC)cc3)cnc3ccccc23)C1 (stereo not given) | u | -39% | x | x | 6% | u
Cc1cccc(NC(=O)CSc2ccc(-c3ccccn3)nn2)c1C | 8.9µM* | 2.8µM* | -75* | -87* | 28% | 7%
COC(=O)c1cc(=O)n(Cc2ccco2)c(=Nc2ccc(F)c(Cl)c2)s1 | u | u | -4 | -8 | -21% | 35µM*
COc1ccc(NC(=O)CN2C(=O)S/C(=C/c3cccn3-c3ccc(C(=O)O)cc3)C2=O)cc1 | x | 18µM* | x | x | x | 22µM*
O=C(O)c1ccc(S(=O)(=O)c2ccc([N+](=O)[O-])cc2[N+](=O)[O-])cc1 | -19% | -15% | -12 | -13 | 67% | 25µM*
Cc1cc(C)c(NC(=O)Cn2cc(S(=O)(=O)Cc3ccccc3F)c3ccccc32)c(C)c1 | -20% | -15% | x | x | 3% | 3%[59 µM]
CC1=C(C)C(c2ccccc2)NC(=S)N1 (stereo not given) | 3% | -24% | -5 | -9 | 32% | u
CCOc1ccc(NC(C)C(=O)N/N=C/c2cccs2)cc1 (stereo not given) | -36% | u | -11 | u | 0% | 45µM*
CCCn1c(N)c(N(CCOC)C(=O)c2cc(C)cc(C)c2)c(=O)[nH]c1=O | -3% | 20% | 2 | 8 | 15% | u
CCn1c(CC(=O)Nc2cccc(Cl)c2Cl)nnc1SCCOc1ccc(OC)cc1 | u | -7% | -5 | -2 | 26% | 25µM*
Cc1ccc(N(CC(=O)NCc2ccccc2)C(=O)CCC(=O)Nc2ccccn2)cc1C | -2% | 9% | -3 | 4 | 10% | 20%
COc1ccc(-n2c(C)cc(-c3csc(N)n3)c2C)cc1 | 45µM* | 45µM* | 1 | -3 | u | 8.9µM*
COc1cccc(N2CCN(c3ccc(N4C(=O)CCC4=O)cc3[N+](=O)[O-])CC2)c1 | u | u | -13 | -11 | -20% | 50µM*
SMILES | JMJD2A Tudor inh | BAZ2B inh | CtBP-E1A blk | Six1-Eya2 blk | HP1b binding inh | G9a inh
Cc1csc(N(C)C(=O)CSc2nnc(COc3cccc4ccccc34)o2)n1 | -16% | -6% | 4 | -9 | 40% | 10µM*
Cc1ccc(-c2nnn(CC(=O)N(Cc3ccccc3)C(C(=O)NC3CCCC3)c3ccncc3)n2)o1 (stereo not given) | -7% | -3% | -1 | -2 | 48% | 22µM*
COC(=O)CSc1nc(-c2cccs2)ccc1C#N | -3% | 11% | 20 | 15 | 38% | 32µM*
CCOc1ccc(Cl)cc1CNCCNCCO | -24% | -35% | 6 | 1 | 28% | x
Cn1c(O)c(N=Nc2nc(-c3ccccc3)cs2)c2ccccc21 | u | u | -8 | -5 | -17% | u
CC(C)CC(COCc1ccc([N+](=O)[O-])cc1)N1CCN(C(=O)c2ccc(C(F)(F)F)cc2)CCC1=O (stereo not given) | -20% | u | -5 | -8 | 25% | 50µM*
CC(C)CC(C(=O)O)N1C(=O)C2C3c4ccccc4C(c4ccccc43)[C@@H]2C1=O (stereo not given in full) | -13% | -15% | -11 | -5 | 29% | 6%
CC(=O)c1sc2nc(C)c3c(c2c1N)CCCC3 | 22% | -14% | -11 | -2 | 85% | 6%
CCOC(=O)c1ccc(/[N+]([O-])=C/c2ccccc2)cc1 | 32µM* | u | -2 | -2 | u | -15%[0.501 µM]
COc1cccc(-c2c(C(=O)N/N=C(\C)c3cccnc3)nnn2-c2nonc2N)c1 | -12% | -18% | 2 | -1 | 66% | 7%
COc1ccc(CCNC(=O)c2cnc3sc(N4CCOCC4)nn3c2=O)cc1 | -4% | -4% | x | x | 29% | -5%[59 µM]
Cc1ccc(/C(=C\CN2CCCC2)c2ccccn2)cc1 | -6% | -16% | -4 | 1 | x | 7.5µM*!
Cn1cnc([N+](=O)[O-])c1Sc1ncccc1N | 4% | 9% | 38 | 21 | 65% | 3.5µM*
O=[N+]([O-])c1ccccc1NC1CCN(Cc2ccccc2)CC1 | u | 40µM* | -25 | u | u | x
CC(C)(C)c1ccc(NC(=O)c2c(F)cccc2Cl)cc1 | -4% | -2% | 6 | 4 | 46% | 33%
CCCC(C(=O)NC1CCCC1)N(C(=O)Cn1nnc(-c2ccc(C)o2)n1)C1CCCC1 (stereo not given) | -31% | -3% | 3 | -4 | 12% | 11µM*
